Data taken from the supplement of paper PMC11732987, “Enantioselective OTUD7B fragment discovery through chemoproteomics screening and high-throughput optimisation” (Communications Chemistry, 2025).

Key:
Test in all cases: log2 ratio of Biotin-Ahx-Ub-VS probe labelling (fragment/DMSO); higher = less target engagement (more negative = stronger competition), active = hit call of the paper (q ≤ 0.05, log2 ratio ≤ -1)
Conditions in all cases: compound concentration: 200 uM; treatment time: 3 h
[1] = target: USP34 (UniProt Q70CQ2)
In short: (§1)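 The table lists average log2 ratios of fragment over vehicle, from an unpaired t-test on global-median-normalised Spectronaut label-free quantities. Proteins with ≥2 unique peptides were used. Samples were HEK293T lysate (495 µg) treated in triplicate with fragment at 200 µM or vehicle for 3 h, then with Biotin-Ahx-Ub-VS (0.5 µM final) for 1 h, with labelled DUBs NeutrAvidin-enriched and run by diaPASEF LC-MS/MS.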

[2] = target: T1, USP36 (UniProt Q9P275)
T1 sequence (whole entry): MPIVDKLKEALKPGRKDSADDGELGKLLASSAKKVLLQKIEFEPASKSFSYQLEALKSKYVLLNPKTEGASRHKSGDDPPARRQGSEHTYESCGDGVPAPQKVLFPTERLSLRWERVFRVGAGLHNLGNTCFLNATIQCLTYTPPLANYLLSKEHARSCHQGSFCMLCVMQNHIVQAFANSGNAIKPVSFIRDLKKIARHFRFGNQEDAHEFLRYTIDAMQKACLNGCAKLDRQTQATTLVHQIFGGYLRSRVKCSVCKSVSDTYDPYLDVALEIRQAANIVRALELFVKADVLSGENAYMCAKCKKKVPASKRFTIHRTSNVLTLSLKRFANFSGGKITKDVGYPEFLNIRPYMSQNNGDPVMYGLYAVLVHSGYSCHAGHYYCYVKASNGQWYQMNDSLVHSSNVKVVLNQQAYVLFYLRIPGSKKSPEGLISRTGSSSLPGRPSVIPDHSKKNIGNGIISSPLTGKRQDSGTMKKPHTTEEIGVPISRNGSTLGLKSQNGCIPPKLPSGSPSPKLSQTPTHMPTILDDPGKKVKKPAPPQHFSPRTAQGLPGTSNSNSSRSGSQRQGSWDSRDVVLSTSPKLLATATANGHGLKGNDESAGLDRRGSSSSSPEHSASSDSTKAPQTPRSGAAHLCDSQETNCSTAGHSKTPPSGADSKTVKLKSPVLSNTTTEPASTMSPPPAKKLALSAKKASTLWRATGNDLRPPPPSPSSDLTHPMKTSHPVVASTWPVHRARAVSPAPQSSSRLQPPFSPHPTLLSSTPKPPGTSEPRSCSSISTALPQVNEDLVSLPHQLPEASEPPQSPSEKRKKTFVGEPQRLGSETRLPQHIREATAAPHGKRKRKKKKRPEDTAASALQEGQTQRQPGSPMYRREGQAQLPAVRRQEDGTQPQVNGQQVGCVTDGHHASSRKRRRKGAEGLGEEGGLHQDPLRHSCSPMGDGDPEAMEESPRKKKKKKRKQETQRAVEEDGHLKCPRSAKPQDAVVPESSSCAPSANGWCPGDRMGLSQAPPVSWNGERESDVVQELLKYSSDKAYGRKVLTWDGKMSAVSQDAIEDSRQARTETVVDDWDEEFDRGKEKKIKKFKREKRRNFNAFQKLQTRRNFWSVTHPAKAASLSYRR
In short: as §1

[3] = target: T2, USP38 (UniProt Q8NB14)
T2 sequence (whole entry): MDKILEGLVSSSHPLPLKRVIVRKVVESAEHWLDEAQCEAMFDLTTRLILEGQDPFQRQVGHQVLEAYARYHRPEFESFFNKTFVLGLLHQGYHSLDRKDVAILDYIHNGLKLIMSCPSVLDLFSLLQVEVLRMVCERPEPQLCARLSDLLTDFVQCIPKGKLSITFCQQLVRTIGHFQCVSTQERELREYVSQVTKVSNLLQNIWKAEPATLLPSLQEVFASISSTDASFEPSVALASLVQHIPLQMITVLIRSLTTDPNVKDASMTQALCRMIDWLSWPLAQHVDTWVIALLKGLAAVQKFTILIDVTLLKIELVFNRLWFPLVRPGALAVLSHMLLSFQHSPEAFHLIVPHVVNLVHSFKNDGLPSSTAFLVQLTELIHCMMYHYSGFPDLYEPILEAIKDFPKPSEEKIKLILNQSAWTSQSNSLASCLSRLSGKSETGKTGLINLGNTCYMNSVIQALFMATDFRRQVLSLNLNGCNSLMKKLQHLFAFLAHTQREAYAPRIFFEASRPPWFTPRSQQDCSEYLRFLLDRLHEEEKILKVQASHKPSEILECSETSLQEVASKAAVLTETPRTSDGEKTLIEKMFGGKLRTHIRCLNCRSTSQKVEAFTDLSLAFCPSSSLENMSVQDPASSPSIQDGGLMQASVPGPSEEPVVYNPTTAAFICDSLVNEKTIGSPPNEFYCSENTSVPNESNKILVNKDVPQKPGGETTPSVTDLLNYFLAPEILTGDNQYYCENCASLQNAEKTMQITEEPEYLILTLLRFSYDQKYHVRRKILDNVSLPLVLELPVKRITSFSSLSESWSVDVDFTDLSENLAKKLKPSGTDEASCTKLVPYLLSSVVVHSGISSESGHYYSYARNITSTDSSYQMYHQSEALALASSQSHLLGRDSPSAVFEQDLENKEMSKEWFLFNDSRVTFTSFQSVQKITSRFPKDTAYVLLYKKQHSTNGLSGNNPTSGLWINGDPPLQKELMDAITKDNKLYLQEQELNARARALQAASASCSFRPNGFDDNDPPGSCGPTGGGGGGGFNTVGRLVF
In short: as §1

[4] = target: T3, USP39 (UniProt Q53GS9)
T3 sequence (whole entry): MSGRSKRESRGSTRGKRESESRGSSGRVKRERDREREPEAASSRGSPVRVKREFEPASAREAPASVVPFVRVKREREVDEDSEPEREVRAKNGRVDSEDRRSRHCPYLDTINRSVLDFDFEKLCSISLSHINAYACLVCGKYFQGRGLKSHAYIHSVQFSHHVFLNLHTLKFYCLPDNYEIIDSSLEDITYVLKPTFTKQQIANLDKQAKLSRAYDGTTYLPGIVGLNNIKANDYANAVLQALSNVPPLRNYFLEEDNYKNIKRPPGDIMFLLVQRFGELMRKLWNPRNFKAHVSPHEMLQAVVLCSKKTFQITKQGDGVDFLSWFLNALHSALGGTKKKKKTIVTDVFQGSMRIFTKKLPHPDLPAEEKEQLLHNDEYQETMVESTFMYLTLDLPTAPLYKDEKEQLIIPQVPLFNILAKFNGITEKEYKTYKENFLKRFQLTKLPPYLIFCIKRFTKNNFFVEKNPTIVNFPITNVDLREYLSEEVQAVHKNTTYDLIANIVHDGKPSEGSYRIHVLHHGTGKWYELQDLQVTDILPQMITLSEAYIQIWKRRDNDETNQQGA
In short: as §1

[5] = target: T4, USP4 (UniProt Q13107)
T4 sequence (whole entry): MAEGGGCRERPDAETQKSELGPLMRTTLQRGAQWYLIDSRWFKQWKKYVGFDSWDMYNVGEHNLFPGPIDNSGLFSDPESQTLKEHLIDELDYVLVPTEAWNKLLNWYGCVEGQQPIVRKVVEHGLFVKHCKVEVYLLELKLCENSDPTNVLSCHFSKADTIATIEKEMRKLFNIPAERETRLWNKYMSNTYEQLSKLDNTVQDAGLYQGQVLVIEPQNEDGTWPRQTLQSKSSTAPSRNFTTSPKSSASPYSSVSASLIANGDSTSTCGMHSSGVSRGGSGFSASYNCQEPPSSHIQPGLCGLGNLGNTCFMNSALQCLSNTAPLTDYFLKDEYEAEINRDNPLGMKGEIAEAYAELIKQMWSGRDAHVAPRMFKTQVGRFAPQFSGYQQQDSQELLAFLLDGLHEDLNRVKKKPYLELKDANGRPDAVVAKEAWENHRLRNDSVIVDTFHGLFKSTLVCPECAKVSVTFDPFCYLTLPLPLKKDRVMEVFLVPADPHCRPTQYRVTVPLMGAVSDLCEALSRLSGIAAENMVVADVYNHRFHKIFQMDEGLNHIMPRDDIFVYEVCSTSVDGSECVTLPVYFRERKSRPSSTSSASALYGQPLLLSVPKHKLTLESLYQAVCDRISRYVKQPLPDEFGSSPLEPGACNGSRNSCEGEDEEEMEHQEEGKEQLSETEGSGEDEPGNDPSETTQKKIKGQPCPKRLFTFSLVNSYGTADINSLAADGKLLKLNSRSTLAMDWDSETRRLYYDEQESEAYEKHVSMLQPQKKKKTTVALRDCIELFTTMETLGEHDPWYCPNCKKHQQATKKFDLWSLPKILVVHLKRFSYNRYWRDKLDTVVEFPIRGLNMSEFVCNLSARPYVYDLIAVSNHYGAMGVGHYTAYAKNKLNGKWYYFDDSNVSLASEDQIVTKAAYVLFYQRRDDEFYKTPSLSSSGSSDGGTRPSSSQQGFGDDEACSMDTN
In short: as §1

Measured: log2 ratio of Biotin-Ahx-Ub-VS probe labelling

Sequence of USP34 (Q70CQ2 whole entry, the tested form may be a part): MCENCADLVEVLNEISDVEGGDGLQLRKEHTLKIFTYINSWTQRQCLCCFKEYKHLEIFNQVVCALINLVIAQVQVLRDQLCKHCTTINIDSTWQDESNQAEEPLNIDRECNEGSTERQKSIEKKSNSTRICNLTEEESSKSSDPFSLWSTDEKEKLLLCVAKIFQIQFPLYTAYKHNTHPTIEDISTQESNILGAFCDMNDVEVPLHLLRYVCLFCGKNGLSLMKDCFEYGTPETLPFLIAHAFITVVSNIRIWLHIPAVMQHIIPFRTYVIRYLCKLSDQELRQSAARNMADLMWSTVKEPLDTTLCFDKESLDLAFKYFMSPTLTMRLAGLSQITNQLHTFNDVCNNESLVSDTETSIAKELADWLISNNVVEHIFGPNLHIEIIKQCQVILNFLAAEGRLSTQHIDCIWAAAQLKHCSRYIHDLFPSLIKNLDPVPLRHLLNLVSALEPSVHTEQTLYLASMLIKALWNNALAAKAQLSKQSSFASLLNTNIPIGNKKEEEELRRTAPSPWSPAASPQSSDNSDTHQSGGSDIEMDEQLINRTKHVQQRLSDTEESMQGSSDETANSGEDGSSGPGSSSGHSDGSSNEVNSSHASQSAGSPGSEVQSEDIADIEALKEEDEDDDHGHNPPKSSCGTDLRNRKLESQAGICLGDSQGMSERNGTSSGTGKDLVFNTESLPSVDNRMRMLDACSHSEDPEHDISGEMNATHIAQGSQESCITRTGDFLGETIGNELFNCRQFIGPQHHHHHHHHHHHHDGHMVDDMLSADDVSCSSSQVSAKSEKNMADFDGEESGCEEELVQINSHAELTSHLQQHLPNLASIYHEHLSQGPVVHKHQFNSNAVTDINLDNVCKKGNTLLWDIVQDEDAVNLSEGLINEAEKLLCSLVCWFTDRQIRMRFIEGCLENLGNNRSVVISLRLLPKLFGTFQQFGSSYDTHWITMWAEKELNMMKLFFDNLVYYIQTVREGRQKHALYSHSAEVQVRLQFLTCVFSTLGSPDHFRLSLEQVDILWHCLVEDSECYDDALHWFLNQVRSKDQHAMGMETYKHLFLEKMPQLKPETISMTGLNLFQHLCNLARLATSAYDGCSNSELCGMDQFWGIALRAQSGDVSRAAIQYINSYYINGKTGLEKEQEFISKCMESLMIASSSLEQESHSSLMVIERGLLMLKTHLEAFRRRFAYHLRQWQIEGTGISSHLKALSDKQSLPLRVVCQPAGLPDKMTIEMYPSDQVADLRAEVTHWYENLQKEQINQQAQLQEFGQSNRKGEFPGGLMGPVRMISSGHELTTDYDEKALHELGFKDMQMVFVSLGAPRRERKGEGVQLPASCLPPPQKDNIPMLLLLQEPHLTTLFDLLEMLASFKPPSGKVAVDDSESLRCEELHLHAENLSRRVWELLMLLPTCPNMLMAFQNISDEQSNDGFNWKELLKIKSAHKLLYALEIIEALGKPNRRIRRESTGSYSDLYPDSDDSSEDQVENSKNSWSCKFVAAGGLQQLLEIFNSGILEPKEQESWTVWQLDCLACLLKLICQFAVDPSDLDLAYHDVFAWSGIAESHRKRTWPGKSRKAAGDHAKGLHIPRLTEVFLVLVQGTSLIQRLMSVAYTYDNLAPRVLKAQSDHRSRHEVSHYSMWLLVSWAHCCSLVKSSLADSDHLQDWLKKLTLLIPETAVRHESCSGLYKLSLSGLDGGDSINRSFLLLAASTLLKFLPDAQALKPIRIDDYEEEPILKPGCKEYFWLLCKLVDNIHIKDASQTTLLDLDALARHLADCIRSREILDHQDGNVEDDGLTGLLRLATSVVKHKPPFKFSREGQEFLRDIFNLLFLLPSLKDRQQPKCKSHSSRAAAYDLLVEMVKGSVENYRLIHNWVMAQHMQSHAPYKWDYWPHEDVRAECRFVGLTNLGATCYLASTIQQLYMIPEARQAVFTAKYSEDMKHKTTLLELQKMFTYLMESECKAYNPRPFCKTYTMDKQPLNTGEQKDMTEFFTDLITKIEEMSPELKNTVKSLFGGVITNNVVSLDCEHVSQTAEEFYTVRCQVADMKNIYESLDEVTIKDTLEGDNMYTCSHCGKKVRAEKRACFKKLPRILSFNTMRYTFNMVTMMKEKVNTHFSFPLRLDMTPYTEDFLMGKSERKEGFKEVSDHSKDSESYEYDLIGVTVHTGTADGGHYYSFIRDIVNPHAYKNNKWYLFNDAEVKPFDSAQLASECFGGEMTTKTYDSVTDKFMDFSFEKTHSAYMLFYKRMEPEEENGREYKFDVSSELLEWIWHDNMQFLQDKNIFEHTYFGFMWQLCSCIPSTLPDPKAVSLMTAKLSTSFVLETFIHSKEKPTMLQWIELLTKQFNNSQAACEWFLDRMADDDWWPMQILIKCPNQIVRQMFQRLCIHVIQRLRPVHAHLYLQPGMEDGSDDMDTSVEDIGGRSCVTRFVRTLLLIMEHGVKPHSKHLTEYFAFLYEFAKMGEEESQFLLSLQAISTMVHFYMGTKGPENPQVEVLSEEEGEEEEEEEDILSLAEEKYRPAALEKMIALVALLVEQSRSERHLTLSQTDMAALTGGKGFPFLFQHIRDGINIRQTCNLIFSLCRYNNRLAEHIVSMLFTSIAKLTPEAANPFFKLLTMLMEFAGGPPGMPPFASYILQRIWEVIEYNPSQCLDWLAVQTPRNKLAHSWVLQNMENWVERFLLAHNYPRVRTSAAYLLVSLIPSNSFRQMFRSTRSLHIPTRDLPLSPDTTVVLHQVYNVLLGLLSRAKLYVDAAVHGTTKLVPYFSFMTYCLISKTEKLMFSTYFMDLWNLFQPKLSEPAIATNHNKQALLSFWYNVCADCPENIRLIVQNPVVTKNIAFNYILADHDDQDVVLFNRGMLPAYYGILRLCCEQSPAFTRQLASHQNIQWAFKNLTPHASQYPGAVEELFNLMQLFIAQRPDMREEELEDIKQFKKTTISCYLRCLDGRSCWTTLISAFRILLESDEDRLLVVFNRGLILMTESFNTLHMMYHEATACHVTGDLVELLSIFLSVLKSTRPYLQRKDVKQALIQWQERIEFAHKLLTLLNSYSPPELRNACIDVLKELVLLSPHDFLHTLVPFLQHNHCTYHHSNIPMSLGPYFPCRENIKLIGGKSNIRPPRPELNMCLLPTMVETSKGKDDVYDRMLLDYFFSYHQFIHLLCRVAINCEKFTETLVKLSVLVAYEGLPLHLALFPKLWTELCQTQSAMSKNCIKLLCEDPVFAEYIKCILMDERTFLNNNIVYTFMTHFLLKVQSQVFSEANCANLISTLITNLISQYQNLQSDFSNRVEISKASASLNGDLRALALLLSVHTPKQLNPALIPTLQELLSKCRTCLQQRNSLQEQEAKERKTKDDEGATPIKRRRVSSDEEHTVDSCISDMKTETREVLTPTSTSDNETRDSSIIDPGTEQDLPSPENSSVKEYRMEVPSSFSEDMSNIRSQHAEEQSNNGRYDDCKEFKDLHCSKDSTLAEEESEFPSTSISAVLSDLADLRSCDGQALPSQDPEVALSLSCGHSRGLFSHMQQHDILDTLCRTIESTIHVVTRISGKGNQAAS

O=C(CCl)N1CCCCCC1c1ncon1 (stereo not given)
inactive: [1] 0.0612 | [2] -0.0657 | [3] 0.0218 | [4] -0.043 | [5] -0.0581
